# From PubChem BioAssay AID1839 (Johns Hopkins Ion Channel Center, 2009)
# Out of some 2,400 compounds screened, about 220 (9.2%) were called active. The list comes from a sample in which actives are over-represented; it also holds similar structures and randomly drawn compounds. A number with no mark means an inactive call.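 Rule for the calls: active = signal change above the mean of dofetilide-free buffer controls plus 3 SD, so a positive margin; inactive = the rest.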
# Assay: thallium signal changes without hERG – cell-based, CHO-K1 parental line, FluxOR thallium flux, counter-screen for hERG block protection project, confirmation (AID 1839);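 note: compounds applied alone with no dofetilide to cells lacking hERG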
# Conditions: CHO-K1 parental cells, FluxOR thallium flux fluorescence; at 10 µM
row,SMILES,"signal change vs control minus 3*SD hit threshold (margin above threshold, higher = more increase)"
1,S=c1[nH]c(-c2cccs2)cn1-c1ccccc1,-21.8%
2,C=CCn1c(=S)[nH]c2scc(-c3ccc(C)o3)c2c1=O,27.1% (active)
3,O=C(NCC(c1cccs1)N1CCOCC1)c1cc(S(=O)(=O)N2CCOCC2)ccc1F (stereo not given),-28.4%
4,Cc1ccc2nc(NC(=S)NC(=O)c3ccco3)sc2c1,13.7% (active)
5,C=CCN(CC=C)C(=S)NC(=O)c1ccc(-c2ccccc2)cc1,-9.3%
6,CC(C)(C)NC(=O)C(=O)NNC(=O)c1ccc(C(C)(C)C)cc1,1.9% (active)
7,O=C(NC(=S)N(CC1CCC1)CC1CCCO1)c1cccc([N+](=O)[O-])c1 (stereo not given),-12.6%
8,CCOC(=O)c1nc(C)n(-c2ccc(Cl)cc2)n1,-24.3%
9,Cc1cccc(NC(=S)NC(=O)c2ccco2)c1C,20% (active)
10,O=C1OC(/C=C/c2ccc(Cl)cc2Cl)=NC/1=C\c1cccs1,-32.3%
11,O=c1c2c3c(sc2[nH]c(=S)n1Cc1ccco1)CCC3,-6.1%
12,CCC(=O)NC(=S)NNC(=O)c1ccccc1[N+](=O)[O-],-28%
13,CCOc1ccc2[nH]c(=O)c(CN(Cc3ccc(C)cc3)C(=O)N3CCCC3)cc2c1,-28%
14,Cc1nc(-c2nc(-c3c(C(=O)NNC(=O)c4ccc(Cl)cc4)noc3C)cs2)cs1,-33.4%
15,CC(NC(=O)NC1CCCCC1)c1ccc2c(c1)OCO2 (stereo not given),-5.4%
16,CC(C)Cn1c(=S)[nH]c2cc(Cl)ccc21,-22.1%
17,Cc1ccc(OCC(=O)NC(=S)Nc2ccc(Br)cn2)cc1C,-27.8%
18,S=c1[nH]nc(-c2cccs2)n1/N=C/c1c(Cl)cccc1Cl,-17.3%
19,CC1Cc2ccccc2N1C(=S)NC(=O)c1ccc(Cl)cc1Cl (stereo not given),23.8% (active)
20,O=C1C(c2ccccc2)C(c2ccccc2)NC(c2ccccc2)C1c1ccccc1 (stereo not given),-27.2%
21,Cc1ccc(OCC(=O)NC(=S)Nc2ccc(Br)cn2)cc1,-4.8%
22,CCCCCOCC1CC(C/C(C)=N/Nc2nc(-c3ccccc3)cs2)C(=O)O1 (stereo not given),-31.7%
23,O=C(CCc1ccccc1)Nc1nccs1,-33.8%
24,Cc1c(Cl)cccc1NC(=S)N=Nc1c(O)n(CN2CCOCC2)c2ccccc12,-31.2%
25,Cn1nc(C(=O)Nc2ccc3c(c2)OCO3)c2ccccc2c1=O,-35.3%
26,Cc1ccc(/C=C/C(=O)C2C(=O)c3ccccc3C2=O)cc1,8.4% (active)
27,COc1ccc(C(CC(=O)N2CCOCC2)c2c(O)cc(OC)cc2OC)cc1 (stereo not given),-27.3%

row,SMILES,"signal change vs control minus 3*SD hit threshold (margin above threshold, higher = more increase)"
1,Oc1c(Br)cc(Br)cc1C=Nc1cccc2ncccc12,-0.4%
2,COc1ccc(Cc2c(O)nc(SCC(C)C)[nH]c2=O)cc1,-32.4%
3,CCC1=NN(C(=O)c2ccc(Cl)cc2)C(O)(c2ccccc2)C1 (stereo not given),-32.2%
4,CCCn1c(O)c(N=NC(=O)c2ccco2)c2ccccc21,29.8% (active)
5,O=C(NC(=S)N1CCN(c2nc(-c3ccccc3)cs2)CC1)c1cncc(Br)c1,-12.3%
6,COc1cccc(-n2nc(C(=O)O)c3ccccc3c2=O)c1,4.7% (active)
7,Cc1sc2ncnc(SCC(=O)c3ccc(O)cc3O)c2c1C,-22.1%
8,O=C(O)c1ccccc1P(=O)(c1ccccc1)c1ccccc1,-29.2%
9,CN(C)S(=O)(=O)c1cc(NC2CC(=O)N(c3ccc(F)cc3)C2=O)ccc1Cl (stereo not given),-30.5%
10,O=C(O)CN1C(=O)c2ccc(Oc3ccc4c(c3)C(=O)N(CC(=O)O)C4=O)cc2C1=O,-18.4%
11,S=c1[nH]nc(Nc2ccc(Cl)cc2)s1,-36.9%
12,CC1=CN2C(=N)/C(=C/c3ccc(Sc4ccc(Cl)cc4)o3)C(=O)N=C2S1,-23.1%
13,CCOC(=O)CC(=O)CSc1nc2c(C)c(C)ccc2cc1C,-25%
14,CCOC(=O)C1=NN(C(=O)c2cccc(Br)c2)C(O)(C(C)(C)C)C1 (stereo not given),49.8% (active)
15,C=CCNc1sc(C(=O)C(C)(C)C)c(N)c1C#N,-32.1%
16,CCOc1ccc(/C=C2\CCc3ccccc3C2=O)cc1,-33.6%
17,O=C(Nc1cccnc1)c1ccc(COc2cc(Cl)ccc2Cl)o1,-33.5%
18,O=c1c2cc(Cl)ccc2nc(-c2ccc([N+](=O)[O-])cc2)n1O,4.5% (active)
19,Cc1ccc(/C=N/NC(=O)c2cc3ccccc3cc2O)o1,18.2% (active)
20,S=c1nc(C2CCCCC2)n(-c2ccccc2)[nH]1,-0.7%
21,COc1ccc(C(=O)CC(=O)C(=O)Nc2ccccc2C(F)(F)F)cc1,-24.1%
22,Oc1c(N=Nc2ccccn2)ccc2ccccc12,-28.3%
23,COc1cccc2sc(Nc3nc(-c4ccccn4)cs3)nc12,-29.4%
24,CCSc1nc2c(sc3ccccc32)c(=O)n1C(C)C,-0.8%
25,Cc1ccccc1-c1nnn(CC(=O)NCc2ccc3c(c2)OCO3)n1,-37.1%
26,Cc1nc(NCCc2ccc(S(N)(=O)=O)cc2)c2c(C)c(C)sc2n1,-24.9%
27,O=C(NC(=S)NC1CCCc2ccccc21)c1ccco1 (stereo not given),-14.2%

row,SMILES,"signal change vs control minus 3*SD hit threshold (margin above threshold, higher = more increase)"
1,Cc1[nH]n(-c2ccc(Cl)cc2)c(=O)c1/C=N/c1nnc(-c2ccccc2)s1,78.7% (active)
2,Cc1cccc(C)c1NC(=S)NC(=O)c1ccc(Br)o1,18.7% (active)
3,COC(=O)c1sccc1NC(=O)CSc1ccccc1NS(=O)(=O)c1cc(Cl)ccc1Cl,-29.7%
4,CCCCN1C(=O)/C(=C2/Sc3ccc(Cl)cc3N2CC)SC1=S,-39.8%
5,O=C(CCc1ccccc1Cl)Nc1ccc(S(=O)(=O)N2CCOCC2)cc1,-31.3%
6,Cc1nn(C(=O)CNC(=O)c2ccccc2)c(C)c1C,-23.2%
7,CC1CCN(C(=S)NC(=O)c2ccc(C(C)(C)C)cc2)CC1,-18%
8,O=c1c2ccccc2[nH]c(=S)n1C1CCCCC1,-31.6%
9,Cc1ccc(NC(=S)NC(=O)c2ccc(-c3ccccc3)cc2)cc1,-23.5%
10,CCCCCCC1CCC(C(=O)N2CCOCC2)CC1 (stereo not given),-21.3%
11,CC1CCCCC1NC(=S)NC(=O)c1cccs1 (stereo not given),3.7% (active)
12,CCc1cc(=O)[nH]c(SCc2ccc(C)cc2)n1,-28.5%
13,N#CCCN(Cc1ccccc1)C(=S)NC(=O)c1ccccc1,-30.7%
14,O=[N+]([O-])c1cc(S(=O)(=O)/N=C(/c2ccccc2)N2CCOCC2)ccc1Cl,-31.7%
15,Cc1sc2nc(CN3CCOCC3)[nH]c(=S)c2c1C,21.4% (active)
16,CCc1ccc(C(=O)NNC(=O)c2ccc(=O)n(C)n2)cc1,-31%
17,Cc1ccc(-c2onc3ccc(Cl)cc23)cc1,-25.3%
18,CC(C)CC(=O)Nc1ccc2c3c(cccc13)CC2,-19.8%
19,O=C(O)c1ccc2c(c1)C(=O)N(c1cc([N+](=O)[O-])ccn1)C2=O,-24.2%
20,NC(=O)Cn1c2[n+](c3ccccc31)CC(O)CS2 (stereo not given),-25.7%
21,Cc1ccc(C(=O)NC(=S)N(C)C2CCCCC2)cc1,-21.2%
22,CN(C(=S)NC(=O)c1ccccc1Br)C1CCCCC1,-13.4%
23,CCN(CC)c1ccc(NC(=S)NC(=O)c2ccco2)cc1,-1.8%
24,S=C(Nc1ccccc1)Nc1nc2ccccc2n1CCOc1ccccc1,-30.2%
25,Cc1nn(-c2ccccc2)c(C)c1S(=O)(=O)O,-23.2%
26,Cc1ccc(-c2nc3ccccc3c(=O)n2O)cc1,-12.7%
27,COc1cccc(OCC(=O)NNC(=O)C(=O)Nc2ccc(OC)cc2OC)c1,-21.1%

row,SMILES,"signal change vs control minus 3*SD hit threshold (margin above threshold, higher = more increase)"
1,C/C(=N\NC(=O)c1ccoc1C)c1cccc2ccccc12,-5.5%
2,CCCn1c(=S)[nH]c2sc3c(c2c1=O)CCCC3,32.1% (active)
3,CC1CN(S(=O)(=O)c2ccc(-c3nc4ccccc4s3)cc2)CC(C)O1 (stereo not given),-8.4%
4,CCc1nc2sc3c(c2c(=S)[nH]1)CC(C)(C)OC3,-18.6%
5,O=C(NC(=S)N1CCN(c2ccc(Cl)cc2[N+](=O)[O-])CC1)c1cccs1,-23.6%
6,Cn1c(O)c(N=Nc2nc(-c3ccccc3)cs2)c2ccccc21,31.7% (active)
7,Fc1cccc2sc(Nc3nnc(-c4ccco4)o3)nc12,-13.8%
8,CC(=O)Oc1c(-c2ccco2)oc2ccccc2c1=O,-12.5%
9,CC(/C=C1\SC(=S)N(c2ccc(C(=O)O)cc2)C1=O)=C\c1ccccc1,-40.7%
10,O=C(NC(=S)NNC(=O)c1cccs1)c1ccc(Br)o1,-45.9%
11,COc1ccc(NC(=O)C(=O)NNC(=O)COc2ccc(OC)cc2)cc1,-38%
12,Cc1nnc2ccc(-c3cccc(NC(=O)c4ccc(Cl)nc4)c3)nn12,-41.7%
13,CC(=O)Cn1c(=O)c2c(nc3n2CCCN3Cc2ccccc2)n(C)c1=O,-25.8%
14,Cc1ccnc(N2CCC(C(=O)Nc3ccc(Oc4ccccc4)cc3)CC2)n1,-28.4%
15,Cc1c(-c2ccccc2)sc2nc[nH]c(=S)c12,6.1% (active)
16,O=C(NNC(=S)NC(=O)c1sc2ccccc2c1Cl)c1ccc(Cl)cc1,-22.6%
17,Cc1ccc(/C=N/NC(=O)c2cc(C)oc2C)o1,-22.9%
18,COc1ccc(C2/C(=C(/O)c3ccc(Br)cc3)C(=O)C(=O)N2C)cc1 (stereo not given),-34.2%
19,COc1ccc(C)cc1NC(=O)C(=O)NNC(=O)c1ccco1,23.7% (active)
20,O=C(CCc1ccccc1)NC(=S)Nc1cc(C(F)(F)F)ccc1N1CCOCC1,-29.5%
21,CC1Cc2ccccc2N1C(=S)NC(=O)c1cccc(Br)c1 (stereo not given),48.8% (active)
22,CC(C)(C)c1ccc(C(=O)NC(=S)N2CCCCCC2)cc1,-12.4%
23,S=c1[nH]cnc2scc(-c3ccc(Br)cc3)c12,-22%
24,Cc1ccc(/C=N/N2C(=O)c3ccccc3NC2c2ccc(C)cc2)cc1 (stereo not given),-30%
